# Tests used:
# Assay in all cases: SPOT peptide array binding signal intensity (averaged, normalized) (arbitrary units (background-subtracted, floor 0; scale differs between SH3 domains)); higher = stronger binding of the SH3 domain to the peptide
# AgAbp1 = molecular target: AgAbp1
# How it was run: (§1)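 E. coli BL21(DE3) was used to express GST-fused SH3 domains from four yeast species, which were then purified on glutathione Sepharose. These were incubated at 10 μg/ml in TBS-based blocking buffer overnight at 4°C on cellulose membranes carrying synthetic 15-mer peptides, in which cysteines were replaced by serines. Binding signal is the replicate average of normalized, background-subtracted spot intensity, in arbitrary units that differ between domains.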
# AgBbc1 = molecular target: AgBbc1
# How it was run: as §1
# AgBem1-D1 = molecular target: AgBem1-D1
# How it was run: as §1
# AgBzz1-D1 = molecular target: AgBzz1-D1
# How it was run: as §1
# AgBzz1-D2 = molecular target: AgBzz1-D2
# How it was run: as §1
# AgCyk3 = molecular target: AgCyk3
# How it was run: as §1
# AgFus1 = molecular target: AgFus1
# How it was run: as §1
# AgHof1 = molecular target: AgHof1
# How it was run: as §1
# AgHse1 = molecular target: AgHse1
# How it was run: as §1
# AgLsb1 = molecular target: AgLsb1
# How it was run: as §1
# AgLsb4 = molecular target: AgLsb4
# How it was run: as §1
# AgMyo5 = molecular target: AgMyo5
# How it was run: as §1
# AgNbp2 = molecular target: AgNbp2
# How it was run: as §1
# AgRvs167 = molecular target: AgRvs167
# How it was run: as §1
# AgSho1 = molecular target: AgSho1
# How it was run: as §1
# AgSla1-D1-D2 = molecular target: AgSla1-D1-D2
# How it was run: as §1
# AgSla1-D3 = molecular target: AgSla1-D3
# How it was run: as §1
# CaAbp1-D1 = molecular target: CaAbp1-D1
# How it was run: as §1
# CaAbp1-D2 = molecular target: CaAbp1-D2
# How it was run: as §1
# CaBbc1 = molecular target: CaBbc1
# How it was run: as §1
# CaBem1-D1 = molecular target: CaBem1-D1
# How it was run: as §1
# CaBzz1-D1 = molecular target: CaBzz1-D1
# How it was run: as §1
# CaBzz1-D2 = molecular target: CaBzz1-D2
# How it was run: as §1
# CaCyk3 = molecular target: CaCyk3
# How it was run: as §1
# CaFus1 = molecular target: CaFus1
# How it was run: as §1
# CaHof1 = molecular target: CaHof1
# How it was run: as §1
# CaHse1 = molecular target: CaHse1
# How it was run: as §1
# CaLsb1 = molecular target: CaLsb1
# How it was run: as §1
# CaLsb4 = molecular target: CaLsb4
# How it was run: as §1
# CaMyo5 = molecular target: CaMyo5
# How it was run: as §1
# CaNbp2 = molecular target: CaNbp2
# How it was run: as §1
# CaRvs167 = molecular target: CaRvs167
# How it was run: as §1
# CaRvs167-3 = molecular target: CaRvs167-3
# How it was run: as §1
# CaSho1 = molecular target: CaSho1
# How it was run: as §1
# CaSla1-D1-D2 = molecular target: CaSla1-D1-D2
# How it was run: as §1
# CaSla1-D3 = molecular target: CaSla1-D3
# How it was run: as §1
# ScAbp1 = molecular target: ScAbp1
# How it was run: as §1
# ScBbc1 = molecular target: ScBbc1
# How it was run: as §1
# ScBem1-D1 = molecular target: ScBem1-D1
# How it was run: as §1
# ScBzz1-D1 = molecular target: ScBzz1-D1
# How it was run: as §1
# ScBzz1-D2 = molecular target: ScBzz1-D2
# How it was run: as §1
# ScCyk3 = molecular target: ScCyk3
# How it was run: as §1
# ScFus1 = molecular target: ScFus1
# How it was run: as §1
# ScHof1 = molecular target: ScHof1
# How it was run: as §1
# ScHse1 = molecular target: ScHse1
# How it was run: as §1
# ScLsb1 = molecular target: ScLsb1
# How it was run: as §1
# ScLsb2 = molecular target: ScLsb2
# How it was run: as §1
# ScLsb3 = molecular target: ScLsb3
# How it was run: as §1
# ScLsb4 = molecular target: ScLsb4
# How it was run: as §1
# ScMyo3 = molecular target: ScMyo3
# How it was run: as §1
# ScMyo5 = molecular target: ScMyo5
# How it was run: as §1
# ScNbp2 = molecular target: ScNbp2
# How it was run: as §1
# ScPex13 = molecular target: ScPex13
# How it was run: as §1
# ScRvs167 = molecular target: ScRvs167
# How it was run: as §1
# ScSho1 = molecular target: ScSho1
# How it was run: as §1
# ScSla1-D1-D2 = molecular target: ScSla1-D1-D2
# How it was run: as §1
# ScSla1-D3 = molecular target: ScSla1-D3
# How it was run: as §1
# SpAbp1-D1 = molecular target: SpAbp1-D1
# How it was run: as §1
# SpBbc1 = molecular target: SpBbc1
# How it was run: as §1
# SpBzz1-D1 = molecular target: SpBzz1-D1
# How it was run: as §1
# SpBzz1-D2 = molecular target: SpBzz1-D2
# How it was run: as §1
# SpCyk3 = molecular target: SpCyk3
# How it was run: as §1
# SpHof1 = molecular target: SpHof1
# How it was run: as §1
# SpHof1-2 = molecular target: SpHof1-2
# How it was run: as §1
# SpHof1-3 = molecular target: SpHof1-3
# How it was run: as §1
# SpHse1 = molecular target: SpHse1
# How it was run: as §1
# SpLsb1 = molecular target: SpLsb1
# How it was run: as §1
# SpLsb4 = molecular target: SpLsb4
# How it was run: as §1
# SpMyo1 = molecular target: SpMyo1
# How it was run: as §1
# SpNbp2 = molecular target: SpNbp2
# How it was run: as §1
# SpPex13 = molecular target: SpPex13
# How it was run: as §1
# SpRvs167 = molecular target: SpRvs167
# How it was run: as §1
# SpSla1-D1-D2 = molecular target: SpSla1-D1-D2
# How it was run: as §1
# SpSla1-D3 = molecular target: SpSla1-D3
# How it was run: as §1
binder,measurement,setting,value
GPPPPLPPPLFPSSS,SPOT peptide array binding signal intensity,AgAbp1,≤ 0
same,SPOT peptide array binding signal intensity,AgBbc1,≤ 0
same,SPOT peptide array binding signal intensity,AgBem1-D1,31
same,SPOT peptide array binding signal intensity,AgBzz1-D1,≤ 0
same,SPOT peptide array binding signal intensity,AgBzz1-D2,≤ 0
same,SPOT peptide array binding signal intensity,AgCyk3,≤ 0
same,SPOT peptide array binding signal intensity,AgFus1,≤ 0
same,SPOT peptide array binding signal intensity,AgHof1,1830
same,SPOT peptide array binding signal intensity,AgHse1,62.5
same,SPOT peptide array binding signal intensity,AgLsb1,≤ 0
same,SPOT peptide array binding signal intensity,AgLsb4,≤ 0
same,SPOT peptide array binding signal intensity,AgMyo5,1900
same,SPOT peptide array binding signal intensity,AgNbp2,≤ 0
same,SPOT peptide array binding signal intensity,AgRvs167,1
same,SPOT peptide array binding signal intensity,AgSho1,≤ 0
same,SPOT peptide array binding signal intensity,AgSla1-D1-D2,≤ 0
same,SPOT peptide array binding signal intensity,AgSla1-D3,≤ 0
same,SPOT peptide array binding signal intensity,CaAbp1-D1,1
same,SPOT peptide array binding signal intensity,CaAbp1-D2,≤ 0
same,SPOT peptide array binding signal intensity,CaBbc1,1
same,SPOT peptide array binding signal intensity,CaBem1-D1,114
same,SPOT peptide array binding signal intensity,CaBzz1-D1,93
same,SPOT peptide array binding signal intensity,CaBzz1-D2,10
same,SPOT peptide array binding signal intensity,CaCyk3,≤ 0
same,SPOT peptide array binding signal intensity,CaFus1,≤ 0
same,SPOT peptide array binding signal intensity,CaHof1,178
same,SPOT peptide array binding signal intensity,CaHse1,1.5
same,SPOT peptide array binding signal intensity,CaLsb1,≤ 0
same,SPOT peptide array binding signal intensity,CaLsb4,11.5
same,SPOT peptide array binding signal intensity,CaMyo5,284
same,SPOT peptide array binding signal intensity,CaNbp2,6.5
same,SPOT peptide array binding signal intensity,CaRvs167,7.83
same,SPOT peptide array binding signal intensity,CaRvs167-3,1.5
same,SPOT peptide array binding signal intensity,CaSho1,≤ 0
same,SPOT peptide array binding signal intensity,CaSla1-D1-D2,≤ 0
same,SPOT peptide array binding signal intensity,CaSla1-D3,≤ 0
same,SPOT peptide array binding signal intensity,ScAbp1,≤ 0
same,SPOT peptide array binding signal intensity,ScBbc1,≤ 0
same,SPOT peptide array binding signal intensity,ScBem1-D1,≤ 0
same,SPOT peptide array binding signal intensity,ScBzz1-D1,1.5
same,SPOT peptide array binding signal intensity,ScBzz1-D2,≤ 0
same,SPOT peptide array binding signal intensity,ScCyk3,≤ 0
same,SPOT peptide array binding signal intensity,ScFus1,≤ 0
same,SPOT peptide array binding signal intensity,ScHof1,1900
same,SPOT peptide array binding signal intensity,ScHse1,≤ 0
same,SPOT peptide array binding signal intensity,ScLsb1,288
same,SPOT peptide array binding signal intensity,ScLsb2,12
same,SPOT peptide array binding signal intensity,ScLsb3,110
same,SPOT peptide array binding signal intensity,ScLsb4,20
same,SPOT peptide array binding signal intensity,ScMyo3,1490
same,SPOT peptide array binding signal intensity,ScMyo5,901
same,SPOT peptide array binding signal intensity,ScNbp2,≤ 0
same,SPOT peptide array binding signal intensity,ScPex13,4060
same,SPOT peptide array binding signal intensity,ScRvs167,32.5
same,SPOT peptide array binding signal intensity,ScSho1,≤ 0
same,SPOT peptide array binding signal intensity,ScSla1-D1-D2,≤ 0
same,SPOT peptide array binding signal intensity,ScSla1-D3,≤ 0
same,SPOT peptide array binding signal intensity,SpAbp1-D1,≤ 0
same,SPOT peptide array binding signal intensity,SpBbc1,≤ 0
same,SPOT peptide array binding signal intensity,SpBzz1-D1,683
same,SPOT peptide array binding signal intensity,SpBzz1-D2,4.25
same,SPOT peptide array binding signal intensity,SpCyk3,≤ 0
same,SPOT peptide array binding signal intensity,SpHof1,≤ 0
same,SPOT peptide array binding signal intensity,SpHof1-2,≤ 0
same,SPOT peptide array binding signal intensity,SpHof1-3,≤ 0
same,SPOT peptide array binding signal intensity,SpHse1,40.8
same,SPOT peptide array binding signal intensity,SpLsb1,184
same,SPOT peptide array binding signal intensity,SpLsb4,225
same,SPOT peptide array binding signal intensity,SpMyo1,1290
same,SPOT peptide array binding signal intensity,SpNbp2,≤ 0
same,SPOT peptide array binding signal intensity,SpPex13,≤ 0
same,SPOT peptide array binding signal intensity,SpRvs167,1430
same,SPOT peptide array binding signal intensity,SpSla1-D1-D2,≤ 0
same,SPOT peptide array binding signal intensity,SpSla1-D3,≤ 0
PALPSLPPPPLLNVD,SPOT peptide array binding signal intensity,AgAbp1,≤ 0
same,SPOT peptide array binding signal intensity,AgBbc1,0.5
same,SPOT peptide array binding signal intensity,AgBem1-D1,≤ 0
same,SPOT peptide array binding signal intensity,AgBzz1-D1,≤ 0
same,SPOT peptide array binding signal intensity,AgBzz1-D2,8.5
same,SPOT peptide array binding signal intensity,AgCyk3,≤ 0
same,SPOT peptide array binding signal intensity,AgFus1,≤ 0
same,SPOT peptide array binding signal intensity,AgHof1,1370
same,SPOT peptide array binding signal intensity,AgHse1,≤ 0
same,SPOT peptide array binding signal intensity,AgLsb1,≤ 0
same,SPOT peptide array binding signal intensity,AgLsb4,≤ 0
same,SPOT peptide array binding signal intensity,AgMyo5,2040
same,SPOT peptide array binding signal intensity,AgNbp2,≤ 0
same,SPOT peptide array binding signal intensity,AgRvs167,≤ 0
same,SPOT peptide array binding signal intensity,AgSho1,77.5
same,SPOT peptide array binding signal intensity,AgSla1-D1-D2,≤ 0
same,SPOT peptide array binding signal intensity,AgSla1-D3,≤ 0
same,SPOT peptide array binding signal intensity,CaAbp1-D1,12
same,SPOT peptide array binding signal intensity,CaAbp1-D2,22
same,SPOT peptide array binding signal intensity,CaBbc1,≤ 0
same,SPOT peptide array binding signal intensity,CaBem1-D1,≤ 0
same,SPOT peptide array binding signal intensity,CaBzz1-D1,≤ 0
same,SPOT peptide array binding signal intensity,CaBzz1-D2,1
same,SPOT peptide array binding signal intensity,CaCyk3,≤ 0
same,SPOT peptide array binding signal intensity,CaFus1,≤ 0
same,SPOT peptide array binding signal intensity,CaHof1,1170
same,SPOT peptide array binding signal intensity,CaHse1,0.25
same,SPOT peptide array binding signal intensity,CaLsb1,0.25
same,SPOT peptide array binding signal intensity,CaLsb4,≤ 0
same,SPOT peptide array binding signal intensity,CaMyo5,293

# From the supplement of paper PMC4466140
